Only some compounds are listed: those with a hit (about 10% of all), similar ones and a draw of the others.
Sfp PPTase inh: Sfp phosphopantetheinyl transferase inhibition. Q9F4F7. Biochemical Sfp PPTase activity, qHTS. Potency, µM, for inactives: largest response in the series, negative = inhibition, hits mostly inhibitors. 310,000 tested, 3.5% active. AID 1490;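 note: the enzyme is Sfp with the accession as filed and its product quenches rhodamine fluorescence; potency is the fitted concentration of half-maximal effect; 0% = enzyme reaction without inhibitor and -100% = no enzyme wells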
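Fluorescence-quenching assay: 15 nM Sfp-PPTase preincubated 15 min at room temperature with compound, then 5 uM rhodamine-CoA and 12.5 uM BHQ-2-labelled YbbR peptide added. Fluorescence (ex 525/em 598 nm) read at start and after 30 min; difference gives rate.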
PLK1 PBD inh: blocks phosphopeptide binding to human PLK1 polo-box domain. Plk1 PBD binding of FITC phosphopeptide, fluorescence polarization. Potency, µM, for inactives: max response, negative = inhibition, usual class: inhibitors. 360,000 tested, 2.8% active; note: potency is the fitted concentration of half-maximal effect; series mostly up to about 57 µM; nearly all actives have a fitted effect of over 65% in size
CCT chaperon mod: cytosolic chaperonin activity modulation; purified chaperonin ATPase assay, HTRF ADP detection, 30 min; activity change, % (concentration not given with the values), hits read low; 360,000 tested, 0.3% active; in the data active = activity change below about -30%
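We incubate TRiC, 40 or 20 nM final, with library compounds at 76 uM and 10 uM ATP for 30 min at 37 °C. ADP formed is detected with Transcreener HTRF reagents after 30 min at room temperature.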
Mm-Cpn inhibitor: blocks the Methanococcus maripaludis chaperonin Mm-Cpn; purified Mm-Cpn ATPase, ADP Transcreener TR-FRET; Potency, µM (highest dose often 76.9 µM), without a hit: at the top dose activity, negative = inhibition, usual class: inhibitors; 330,000 tested, 0.031% active; note: potency is the fitted concentration of half-maximal effect; nearly all actives have a fitted effect of over 80% in size
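Inhibition of chaperonin ATP hydrolysis is measured as reduced ADP production, detected by competitive TR-FRET in which signal falls with ADP. Final enzyme 25 nM and ATP 10 uM, reacted 30 min at 37°C.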
G9a block: G9a (human) methyltransferase inhibition; G9a H3K9 monomethylation, AlphaScreen, 2 h; Potency, µM (highest dose often 102 µM), without a hit: at the highest dose activity, negative = inhibition, usual class: inhibitors; 350,000 tested, 8.8% active; AID 504332; note: potency is the fitted concentration of half-maximal effect; nearly all actives have a fitted effect of over 75% in size
Target sequence (Q96KQ7 913-1193 limits assumed): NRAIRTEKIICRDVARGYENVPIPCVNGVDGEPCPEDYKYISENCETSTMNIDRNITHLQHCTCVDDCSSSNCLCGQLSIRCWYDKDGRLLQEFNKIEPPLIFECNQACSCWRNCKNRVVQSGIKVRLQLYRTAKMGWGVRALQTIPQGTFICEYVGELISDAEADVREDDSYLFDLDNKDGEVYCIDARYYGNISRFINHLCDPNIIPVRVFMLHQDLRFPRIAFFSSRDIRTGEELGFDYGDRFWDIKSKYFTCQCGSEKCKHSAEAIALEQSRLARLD
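AlphaScreen read-out: biotin-H3K9 peptide (500 nM) methylation by 20 nM enzyme with 20 uM SAM, 2 h at room temperature after 15 min compound preincubation; anti-monomethyl H3K9 antibody plus donor/acceptor beads, 10 min dark.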
VDR inh: inhibitors of human vitamin D receptor | VDR-SRC2-3 peptide fluorescence polarization, 2 h | Potency, µM, without a hit: max response, negative = inhibition, actives largely listed as inhibitors | 400,000 tested, 0.93% active | P11473; note: potency is the fitted concentration of half-maximal effect
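Reagent solutions, kept cold and dark, are dispensed first; compounds are then pinned in at 23 nl, plates briefly spun, and incubated 2 h at ambient temperature. Inhibition of VDR–SRC2-3 peptide binding is read by fluorescence polarization.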
* hit, by the source's call; ! = repeats disagree; [ ] = remark or other dose. Unless noted, calls come from the whole dose curve; as a rule, active = well fitted curve in the direction sought with a large enough effect; inconclusive = small, poorly fitted or top-dose-only effect, or another doubt; inactive = no such curve, though single readings can be large; an effect the other way counts as inactive or inconclusive. Unless noted, % is set by controls: 0 for no effect and ±100 for the full control effect.

What do the screens show for `COc1cccc(NC(=O)c2cnn(-c3ccccc3)c2-n2cccc2)c1`?
G9a block: -3%[59 µM]; VDR inh: 0%

Results for CCc1ccccc1NC(=O)CSc1nc2c(oc3ccccc32)c(=O)n1-c1ccccc1 ?
G9a block: 8%[59 µM]; VDR inh: 2%

How did Cc1ccc(N(Cc2cc3ccc(C)cc3[nH]c2=O)C(=O)c2ccco2)c(C)c1 do in these assays?
Sfp PPTase inh: 50µM*; PLK1 PBD inh: inconclusive; CCT chaperon mod: -29; Mm-Cpn inhibitor: 3%; G9a block: inconclusive; VDR inh: inconclusive

What do the screens show for `Fc1cccc(/C=N/Nc2ccc(Cl)nn2)c1`?
Sfp PPTase inh: -22%; PLK1 PBD inh: -10%; CCT chaperon mod: -1; Mm-Cpn inhibitor: 3%; G9a block: 5%[0.501 µM]; VDR inh: -9%

Results for Cc1cc2c(cc1C)N(C(=O)CSc1nncn1C)C(C)(C)c1ssc(=S)c1-2 ?
Sfp PPTase inh: -13%; PLK1 PBD inh: -12%; CCT chaperon mod: -1; Mm-Cpn inhibitor: 0%; G9a block: 8.9µM*; VDR inh: -20%

What do the screens show for `Cc1ccc(NC(=O)c2ccco2)c(OCc2cc(=O)n3cc(C)sc3n2)c1`?
G9a block: -5%[59 µM]; VDR inh: -6%

What do the screens show for `Cc1nc(COC(=O)c2cc(O)c3ccccc3c2O)cs1`?
Sfp PPTase inh: 28µM*; PLK1 PBD inh: 21µM*; CCT chaperon mod: 0; Mm-Cpn inhibitor: 1%; G9a block: 3.2µM*; VDR inh: inconclusive

Results for CCN(CC)S(=O)(=O)c1ccc2oc(C(=O)NCc3ccc(C)cc3)c(C)c2c1 ?
Sfp PPTase inh: 25µM*; PLK1 PBD inh: inconclusive; CCT chaperon mod: 0; Mm-Cpn inhibitor: 1%; G9a block: inconclusive; VDR inh: 14%

What do the screens show for `Cc1ccccc1NC(=O)Cn1nnc(C(=O)NCc2ccco2)c1N`?
Sfp PPTase inh: 4%; PLK1 PBD inh: 27µM*; CCT chaperon mod: -2; Mm-Cpn inhibitor: 2%; G9a block: 8%; VDR inh: -25%

What do the screens show for `CCCCN(Cc1ccccc1)C1CCN(Cc2ccccc2)CC1`?
Sfp PPTase inh: -5%; PLK1 PBD inh: -13%; CCT chaperon mod: -2; Mm-Cpn inhibitor: -3%; VDR inh: -28%

How did COc1cc(/C=C2\COC/C(=C\c3ccc(O)c(OC)c3)C2=O)ccc1O do in these assays?
Sfp PPTase inh: 8%; PLK1 PBD inh: -2%; CCT chaperon mod: 0; Mm-Cpn inhibitor: -1%; G9a block: 32µM*; VDR inh: inconclusive

How did O=C(Nc1ccccc1N1CCCC1)C1CCN(S(=O)(=O)c2ccccc2C(F)(F)F)CC1 do in these assays?
PLK1 PBD inh: -2%; CCT chaperon mod: -1; Mm-Cpn inhibitor: 1%; G9a block: 35µM*; VDR inh: -9%

How did O=C1NN(c2ccc(Cl)c(Cl)c2)C(=O)/C1=C/c1ccc(-c2ccccc2C(=O)O)o1 do in these assays?
Sfp PPTase inh: 25%; PLK1 PBD inh: 19µM*; CCT chaperon mod: 0; Mm-Cpn inhibitor: 0%; G9a block: 40µM*; VDR inh: 45µM*

Results for Cc1ccc(S(=O)(=O)ON2C(=O)c3cccc4cccc(c34)C2=O)cc1 ?
Sfp PPTase inh: -6%; PLK1 PBD inh: -11%; CCT chaperon mod: 1; Mm-Cpn inhibitor: 1%; G9a block: 28%[59 µM]; VDR inh: 1%

What do the screens show for `COc1ccc(C(=O)n2nc(-c3ccc(Cl)cc3)nc2NCc2ccco2)cc1`?
G9a block: -39%[59 µM]; VDR inh: 14%

What do the screens show for `CC(O)CNCCCOc1ccc(Cl)cc1C(C)(C)C` (stereo not drawn)?
Sfp PPTase inh: inconclusive; PLK1 PBD inh: -6%; CCT chaperon mod: 0; Mm-Cpn inhibitor: 1%; VDR inh: 6%

How did COc1ccc(NC(=O)c2c[nH]n3c(=O)cc(C4CCN(C(=O)OC(C)(C)C)CC4)nc23)cc1Cl do in these assays?
Sfp PPTase inh: 16%; PLK1 PBD inh: 24µM*; CCT chaperon mod: -2; Mm-Cpn inhibitor: 1%; G9a block: 45µM*; VDR inh: -9%

High-throughput results deposited in PubChem by National Center for Advancing Translational Sciences (NCATS).
